Data taken from PubChem BioAssay AID1159580 (chemical genetic matrix, 2015).
“And” between values parts separate entries of the source, which are not always exact repeats. Identical values can stand only once. The campaign covered roughly 5,500 compounds. About 2,000 (36%) were called active. Inconclusive results (about 18%) are left out. Rule as the data show it: active = normalized growth mostly below about 0.91 (no sharp cut-off); inconclusive = no clear call, values can overlap the other calls; inactive = mostly above about 0.92. The list shows a part of the results.

Test: chemical genetic growth profiling, strain panel (AID 1159580);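 also: tested at 20 µM; growth read once vehicle control cultures reached saturation at 30 °C; 1 = growth at the plate median or of vehicle wells; lower values mean less growth of the strain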
Details: S. cerevisiae deletion strains, growth OD

Measured: normalized growth

Cc1ccc(C)c(OCCCC(C)(C)C(=O)O)c1
active: locus YCL029C, strain bik1, stronger effect = lower value 0.894 | locus YDL035C, strain GPR1, stronger effect = lower value 0.845 | locus YDL185W, strain tfp1, stronger effect = lower value 0.309 | locus YDR101C, strain arx1, stronger effect = lower value 0.872 | locus YDR137W, strain rgp1, stronger effect = lower value 0.699 | locus YDR162C, strain NBP2, stronger effect = lower value 0.832 | locus YDR318W, strain mcm21, stronger effect = lower value 0.866 | locus YDR388W, stronger effect = lower value 0.874 | locus YDR392W, strain spt3, stronger effect = lower value 0.58 | locus YDR502C, strain sam2, stronger effect = lower value 0.852 | locus YGL078C, strain dbp3, stronger effect = lower value 0.485 | locus YGL086W, strain mad1, stronger effect = lower value 0.877 | locus YHR079C, strain IRE1 (second series), stronger effect = lower value 0.869 | locus YHR079C, strain IRE1, stronger effect = lower value 0.833 | locus YIL125W, strain kgd1, stronger effect = lower value 0.356 | locus YJL129C, strain trk1, stronger effect = lower value 0.857
inactive: locus YAL021C, strain ccr4, stronger effect = lower value 0.986 | locus YAL026C, strain drs2, stronger effect = lower value 0.919 | locus YAL030W, strain snc1, stronger effect = lower value 0.981 | locus YBL061C, strain skt5, stronger effect = lower value 0.975 | locus YBR009C, strain hhf1, stronger effect = lower value 0.957 | locus YBR021W, strain FUR4, stronger effect = lower value 0.926 | locus YBR023C, strain chs3, stronger effect = lower value 0.964 | locus YBR171W, strain sec66, stronger effect = lower value 0.948 | locus YBR229C, strain ROT2, stronger effect = lower value 0.939 | locus YBR231C, strain swc5, stronger effect = lower value 0.986 | locus YBR279W, strain paf1, stronger effect = lower value 0.983 | locus YCL011C, strain gbp2, stronger effect = lower value 0.978 | locus YCL016C, strain dcc1, stronger effect = lower value 0.949 | locus YCL061C, strain MRC1, stronger effect = lower value 0.968 | locus YCL069W, strain vba3, stronger effect = lower value 0.987 | locus YCR088W, strain abp1, stronger effect = lower value 0.982 | locus YDL005C, strain med2, stronger effect = lower value 0.982 | locus YDL040C, strain nat1, stronger effect = lower value 0.987 | locus YDL074C, strain BRE1, stronger effect = lower value 0.858 | locus YDL101C, strain DUN1, stronger effect = lower value 0.975 | locus YDL192W, strain arf1, stronger effect = lower value 0.931 | locus YDR001C, strain nth1, stronger effect = lower value 0.973 | locus YDR069C, strain doa4, stronger effect = lower value 0.987 | locus YDR159W, strain sac3, stronger effect = lower value 0.962 | locus YDR195W, strain ref2 1.1 | locus YDR297W, strain sur2, stronger effect = lower value 0.992 | locus YDR334W, strain swr1, stronger effect = lower value 0.99 | locus YDR335W, strain msn5, stronger effect = lower value 0.989 | locus YEL003W, strain gim4, stronger effect = lower value 0.97 | locus YEL037C, strain rad23, stronger effect = lower value 0.979 | locus YEL061C, strain CIN8 (second series), stronger effect = lower value 0.98 | locus YEL061C, strain CIN8, stronger effect = lower value 0.943 | locus YER015W, strain faa2, stronger effect = lower value 1.01 | locus YER016W, strain bim1, stronger effect = lower value 0.976 | locus YER110C, stronger effect = lower value 0.937 | locus YER111C, strain swi4, stronger effect = lower value 0.981 | locus YER155C, strain BEM2 (second series), stronger effect = lower value 1.03 | locus YER155C, strain BEM2, stronger effect = lower value 0.939 | locus YER167W, strain BCK2, stronger effect = lower value 0.959 | locus YFR010W, strain ubp6, stronger effect = lower value 0.991 | locus YGL167C, strain pmr1, stronger effect = lower value 0.963 | locus YGL173C, strain kem1, stronger effect = lower value 0.955 | locus YGL227W, strain vid30, stronger effect = lower value 0.984 | locus YGL240W, strain doc1, stronger effect = lower value 0.999 | locus YGL248W, strain PDE1, stronger effect = lower value 0.914 | locus YGL253W, strain hxk2, stronger effect = lower value 0.975 | locus YGR135W, strain pre9, stronger effect = lower value 0.895 | locus YGR252W, strain gcn5, stronger effect = lower value 0.794 | locus YHR013C, strain ard1, stronger effect = lower value 1.02 | locus YHR027C, strain rpn1, stronger effect = lower value 0.983 | locus YHR094C, strain hxt1, stronger effect = lower value 0.941 | locus YHR129C, strain ARP1, stronger effect = lower value 0.945 | locus YHR142W, strain chs7, stronger effect = lower value 0.957 | locus YHR200W, strain rpn10, stronger effect = lower value 0.924 | locus YIL066C, strain RNR3, stronger effect = lower value 0.936 | locus YIL073C, strain SPO22, stronger effect = lower value 0.891 | locus YIR030C, strain dcg1, stronger effect = lower value 0.931 | locus YJL092W, strain hpr5, stronger effect = lower value 0.979 | locus YJL095W, strain BCK1 (second series), stronger effect = lower value 0.983 | locus YJL115W, strain asf1, stronger effect = lower value 1 | locus YJL134W, strain LCB3, stronger effect = lower value 0.938 | locus YJL154C, strain vps35, stronger effect = lower value 0.994 | locus YJL164C, strain tpk1, stronger effect = lower value 0.979 | locus YJL166W, strain qcr8, stronger effect = lower value 0.975 | locus YJL168C, strain set2, stronger effect = lower value 0.941 | locus YJL187C, strain SWE1 (second series), stronger effect = lower value 0.942 | locus YJL187C, strain SWE1, stronger effect = lower value 0.985 | locus YJR043C, strain POL32, stronger effect = lower value 0.935
0.95 (inactive) and 0.784 (active): locus YHR030C, strain SLT2, stronger effect = lower value
0.819 (inactive) and 0.823 (active): locus YJL095W, strain BCK1, stronger effect = lower value
